# In PubChem BioAssay (NCATS):
# Values joined by “and” are separate entries in the source; they are usually repeats but may differ in a detail not shown here. Equal values may be shown once. Results filed as inconclusive are left out. Active and inactive are the calls of the source. Calls follow the shape of the dose curve; as a rule, active = well fitted cell-killing curve with a large enough effect; inconclusive = small, poorly fitted or top-dose-only effect; inactive = flat fitted curve, though single readings scatter.
# Experiment: Cell Viability - LYMP2-009 (AID 968); also: nearly all actives have a fitted effect of over 55% in size;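 as to activity change, negative = viability loss: 0% = DMSO alone and the full-kill end = tetraoctylammonium bromide at 92 µM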
# Settings: LYMP2-009 lymphoblastoid cell viability; series mostly up to 92.2 µM; activity change, negative = viability loss: at the top concentration
# Source text: NIH Chemical Genomics Center [NCGC]
# NIH Molecular Libraries Screening Centers Network [MLSCN]
# National Institutes of Environmental Health Sciences [NIEHS]
# National Toxicology Program [NTP]
# We have developed a 1536-well cell-based assay for quantitative high throughput screening (qHTS) against a number of cell lines to determine in vitro cytotoxicity of small molecules. This particular assay uses a human lymphoblastoid cell line (LYMP2-009) purchased from Coriell Institute for Medical Research.
# NCGC Assay Protocol Summary:
# The CellTiter-Glo luminescent cell viability assay (Promega) is a homogeneous method to measure the number of viable cells in culture. The end point readout of this assay is based on quantitation of intracellular ATP, an indicator of metabolic activity, using the luciferase reaction. Luciferase catalyzes the oxidation of beetle Luciferin to oxyluciferin and light in the presence of ATP. The luminescent signal is proportional to amount of ATP present.
# Using the CellTiter-Glo luminescent cell viability assay, the amount of cellular ATP was measured in the lymphoblastoid cell line with complete culture medium following compound treatment for 24 hours. The assay was performed in opaque white Kalypsys 1536-well plates. In the screen, tetraoctylammonium bromide was used as positive control. Library compounds were measured for their ability to cause acute toxicity in the cell line, as reflected by a decrease in intracellular ATP levels, in a concentration-dependent manner. […] AC50 values were determined from concentration-response data modeled with the standard Hill equation.
# qHTS protocol for CellTiter Glo lymphoblastoid cellular assay
# [Step] [Parameter] [Value] [Description]
# 1. Reagent; 5 uL; 2500 lymphoblastoid cells/well
# 2. Time; 5 hr; 37 C incubation
# 4. Controls; 23 nL; Tetraoctylammonium bromide 6.4pM to 92 uM
# 5. Time; 24 hr; 37 C incubation
# 6. Reagent; 5 uL; CellTiter Glo reagent
# 7. Time; 30 min; Room Temperature
# 8. Detection; Luminescence; Viewlux plate reader
# Keywords: cell viability, cytotoxicity, lymphoblastoid cell line, luminescence, NTPHTS, NTPHTS_NCGC, NIEHS, DSSTox, MLSMR, MLSCN, NIH Roadmap, qHTS, NCGC
# Potency is read from the fitted curve at half-maximal effect.
SMILES,"activity change, negative = viability loss",Potency
O=[N+]([O-])c1ccccc1,3.94% (inactive),
O=CC=O,-14.7% (inactive),
O=C(O)C(Cl)(Cl)Cl,,inactive
O=C1C=CC(=O)C=C1,,50.1 µM (active)
C[C@H]1CCC[C@H](O)CCCCCc2cc(O)cc(O)c2C(=O)O1,-8% (inactive),
[Cl-].[Cl-].[Hg+2],,10 µM (active)
CC(C)Nc1ccc(Nc2ccccc2)cc1,,31.6 µM (active)
ClC=C(Cl)Cl,-1.18% (inactive),
O=Cc1ccco1,-5.76% (inactive),
Oc1cc(Cl)c(Cl)cc1Cl,-22.6% (inactive),
CCCCCCCCOC(=O)c1ccccc1C(=O)OCCCCCCCC,-5.8% (inactive),
O=[N+]([O-])c1ccc(F)c([N+](=O)[O-])c1,-28.3% (inactive),
[O]=[Cd],-0.661% (inactive),
COC1=CC(=O)O[C@@H](/C=C/c2ccccc2)C1,-9.82% (inactive),
CC(C)(C)c1cc(O)ccc1O,,50.1 µM (active)
C[C@]12CCC(=O)C[C@@H]1CC[C@@H]1[C@@H]2CC[C@]2(C)[C@@H](O)CC[C@@H]12,-15.3% (inactive),
C=CCN=C=S,-4.6% (inactive),
NNC(N)=O,-6.78% (inactive),
ClC(Cl)(Cl)Cl,,inactive
O=C1C2CC=CCC2C(=O)N1SC(Cl)(Cl)Cl (stereo not given),,6.31 µM (active) and 5.01 µM (active)
S=C=S,-0.279% (inactive),
CCOC(=O)c1ccccc1C(=O)OCC,,inactive
Clc1ccccc1Cl,-2.25% (inactive),
[O]=[Cr](=[O])([OH])[O][Cr](=[O])(=[O])[OH],,10 µM (active) and 6.31 µM (active)
CC(C)CCON=O,-5.61% (inactive),
CCCCCl,-6.03% (inactive),
O=C1CCO1,-1.18% (inactive),
O=C/C=C/c1ccccc1,,inactive
COc1ccc2c(c1OC)C(=O)OC2C1c2cc3c(cc2CCN1C)OCO3 (stereo not given),-3.42% (inactive),
C[C@H]1CC[C@@H]2[C@@H](C)[C@H]3[C@H](C[C@H]4[C@@H]5CC=C6CC(O[C@@H]7O[C@H](CO)[C@H](O)[C@H](O[C@@H]8O[C@H](CO)[C@@H](O)[C@H](O)[C@H]8O)[C@H]7O[C@H]7O[C@@H](C)[C@H](O)[C@@H](O)[C@H]7O)CC[C@]6(C)[C@H]5CC[C@]34C)N2C1 (stereo not given in full),,39.8 µM (active)
